These results are taken from PubChem BioAssay (NCATS).

Structures are written as SMILES. Several values for one entry are separate records, joined by “and”; a condition that tells them apart may be missing. Equal entries are not always repeated. Results filed as inconclusive are left out. Values without a mark were called inactive. Activity calls are given as the source filed them. Calls come from the whole dose curve; as a rule, active = well fitted curve in the direction sought with a large enough effect; inconclusive = small, poorly fitted or top-dose-only effect, or another doubt; inactive = no such curve, though single readings can be large; an effect the other way counts as inactive or inconclusive.

For one assay, the system named is MKL-1. Description: qHTS assay to identify novel small-molecules to repurpose for Merkel cell carcinoma treatment (AID 1296009). Note: nearly all actives have a fitted effect of over 60% in size. Particulars: MCC and control cell lines, CellTiter-Glo viability, 72 h; series mostly up to 46 µM. In short, it runs like this: (§1)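 Luminescence from CellTiter-Glo, read 10 min after addition at room temperature, reported viability following a 72 hr, 37 degree celsius treatment with NPC or MIPE compounds in titration; values normalized to plate controls.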
Background: Quantitative high-throughput screening tests each substance at several concentrations.

Another assay concerns MKL-2. Described as above. Particulars: MCC and control cell lines, CellTiter-Glo viability, 72 h; series mostly up to 46 µM. In short, it runs like this:
as §1

The test system of another assay is NIH3T3. The description is as above. The note with it: MCC and control cell lines, CellTiter-Glo viability, 72 h; at 44.8 µM (top of the series) unless noted. Summed up: as §1
Another assay concerns UISO. Described as above. Particulars: MCC and control cell lines, CellTiter-Glo viability, 72 h; series mostly up to 46 µM. In short, it runs like this:
as §1
Background: In ATP-based viability assays light output follows the ATP content of the culture.

For the next assay, the system named is WaGa. The description is as above. Particulars: MCC and control cell lines, CellTiter-Glo viability, 72 h; series mostly up to 46 µM. In short, it runs like this:
as §1

A further assay has as its system C33A. Description: Primary qHTS to identify gynecologic anti-cancer compounds using libraries of approved drugs and bioactive compounds (AID 1345084). Note: nearly all actives have a fitted effect of over 55% in size. Particulars: Gynecologic cancer cell panel viability, ATPlite luminescence, 48 h; series mostly up to 57.5 µM. Summed up:
(§2)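 Cells, 1,000 per well, were allowed to settle for 16 h at 37 C before compound addition. Five concentrations were tested for 48 h, and viability was read by ATPlite luminescence after 15 min at room temperature.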

The next assay relates to CAOV3. The description is as above. The note with it: Gynecologic cancer cell panel viability, ATPlite luminescence, 48 h; series mostly up to 57.5 µM. Summed up: as §2
The test system of a further assay is CASKI. The description is as above. The note with it: Gynecologic cancer cell panel viability, ATPlite luminescence, 48 h; series mostly up to 57.5 µM. In short, it runs like this:
as §2

In a further assay the test system is Es-2. Described as above. Particulars: Gynecologic cancer cell panel viability, ATPlite luminescence, 48 h; series mostly up to 57.5 µM. Summed up:
as §2

Another assay deals with Hek293T. The assay is described as above. Particulars: Gynecologic cancer cell panel viability, ATPlite luminescence, 48 h, control line for the selectivity index; series mostly up to 57.5 µM. In short, it runs like this:
as §2

The next assay has as its system JEG-3. The description is as above. Particulars: Gynecologic cancer cell panel viability, ATPlite luminescence, 48 h; series mostly up to 57.5 µM. Summed up:
as §2

The next assay deals with OV90. Described as above. Particulars: Gynecologic cancer cell panel viability, ATPlite luminescence, 48 h; series mostly up to 57.5 µM. In short, it runs like this: as §2
The next assay deals with PA-1. The assay is described as above. Particulars: Gynecologic cancer cell panel viability, ATPlite luminescence, 48 h; series mostly up to 57.5 µM. Summed up:
as §2

For another assay, the system named is SKOV3. The description is as above. Particulars: Gynecologic cancer cell panel viability, ATPlite luminescence, 48 h; series mostly up to 57.5 µM. Summed up:
as §2

For a further assay, the system named is Tov-21-G. The assay is described as above. The note with it: Gynecologic cancer cell panel viability, ATPlite luminescence, 48 h; series mostly up to 57.5 µM. Summed up:
as §2

For another assay, the system named is Tov112D. The assay is described as above. Particulars: Gynecologic cancer cell panel viability, ATPlite luminescence, 48 h; series mostly up to 57.5 µM. Summed up: as §2
The nature of assay [1]: Drug repurposing screens with cells derived from glioblastoma tumor samples (AID 1345199). Note: nearly all actives have a fitted effect of over 40% in size. Note: potency is the fitted concentration of half-maximal effect. Particulars: GBM patient neurospheres viability, ATP luminescence, 48 h. Summed up: (§3)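 Primary testing used CD133+ neurospheres from four GBM patients, seven concentrations, 48 h exposure and ATP-based viability; confirmation added three slower-growing patient lines.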
Another assay relates to astro. The assay is described as above. The note with it: viability, ATP luminescence, 48 h; series mostly up to 45.9 µM. Summed up: as §3
A further assay deals with MCC-26. Description: qHTS assay to identify novel small-molecules to repurpose for Merkel cell carcinoma treatment (AID 1296009). Note: nearly all actives have a fitted effect of over 60% in size. Particulars: MCC and control cell lines, CellTiter-Glo viability, 72 h; series mostly up to 46 µM. In short, it runs like this:
as §1

The subject of a further assay is HeLa. Description: Primary qHTS to identify gynecologic anti-cancer compounds using libraries of approved drugs and bioactive compounds (AID 1345084). Note: nearly all actives have a fitted effect of over 55% in size. The note with it: Gynecologic cancer cell panel viability, ATPlite luminescence, 48 h; series mostly up to 57.5 µM. In short, it runs like this:
as §2

[2] abbreviates: at 45.9 µM (top of the series), tumour line B.
Where [3] appears, read: at 45.9 µM (top of the series), tumour line D.
Setting [4] is: at 46.1 µM (top of the series), tumour line C.
Setting [5] is: at 46 µM (top of the series), tumour line A.
% is set by controls: 0 for no effect and ±100 for the full control effect.

Regarding `COCCCOc1cc(C[C@@H](C[C@H](N)[C@@H](O)C[C@H](C(=O)NCC(C)(C)C(N)=O)C(C)C)C(C)C)ccc1OC`, the Potency entry with MKL-1, in the assay on MKL-2, in the assay on UISO, with WaGa, with C33A and with CAOV3 was “inactive” each time. The Potency entry with CASKI, in the assay on Es-2, with Hek293T, with JEG-3, in the assay on OV90 and in the assay on PA-1 was “inactive” each time. Besides, the Potency result in the assay with SKOV3, with Tov-21-G, in the assay with Tov112D and in the assay on astro was “inactive” in each case. In the assay with NIH3T3, the compound was called inactive. The activity, negative = cell killing in assay [1] (setting [2]) was 9.07%; in assay [1] (setting [3]) it was 12.6%; in assay [1] (setting [4]) it was 3%.

Consider `CC(=O)[C@H]1CC[C@H]2[C@@H]3CCC4=CC(=O)CC[C@]4(C)[C@H]3CC[C@]12C`, for which the Potency entry in the assay on MCC-26, in the assay on MKL-1 and with astro was “inactive” in each case. Further, in assay [1] (setting [2]), the activity, negative = cell killing is -26.3%. For the same compound, the Potency in assay [1] (tumour line D) was 12.6 µM (active).

Turning to `COc1cc2ncnc(Nc3cccc(Cl)c3)c2cc1OC`, the Potency entry in the assay with MCC-26, with MKL-1, with MKL-2, in the assay on C33A, in the assay with CASKI and with Es-2 was “inactive” each time. In addition, the Potency result in the assay on Hek293T, with JEG-3, in the assay with OV90, in the assay with PA-1, with Tov-21-G and in the assay on Tov112D was “inactive” in each case.

Regarding `CNS(=O)(=O)Cc1ccc2[nH]cc(CCN(C)C)c2c1`, the Potency entry with MKL-1, in the assay on MKL-2, in the assay on UISO, in the assay on WaGa, in the assay on C33A and in the assay on CAOV3 was “inactive” in each case. Further, the Potency result in the assay with CASKI, in the assay on Es-2, in the assay on HeLa, in the assay with Hek293T, in the assay on JEG-3 and in the assay with OV90 was “inactive” in each case. Besides, the Potency result in the assay on PA-1, in the assay on Tov-21-G, in the assay on Tov112D and in the assay on astro was “inactive” in each case. The outcome with NIH3T3 was inactive. Further, the activity, negative = cell killing in [1] (setting [2]) is 2.54%; in [1] (setting [3]), -2.5%; in assay [1] (setting [5]) it was -14%; in assay [1] (setting [4]) it was 0.932%.

With `CC(C)NCC(O)c1ccc(NS(C)(=O)=O)cc1` (stereo not drawn), the Potency result in the assay on MCC-26, in the assay with MKL-1, in the assay on MKL-2, in the assay on UISO, in the assay on WaGa and in the assay on astro was “inactive” each time. The activity, negative = cell killing in assay [1] (setting [2]) is -3.14% and -4.61%; in [1] (setting [3]) it was -13.7% and -17.7%; in assay [1] (setting [5]), -32.2%; in assay [1] (setting [4]) it was -4.94% and -17%.

Take `CN(C)CCc1c[nH]c2ccc(CS(=O)(=O)N3CCCC3)cc12`: the Potency entry in the assay with MKL-1, in the assay with MKL-2, with UISO, with WaGa, in the assay with C33A and in the assay on CAOV3 was “inactive” each time. Besides, the Potency result with CASKI, in the assay on Es-2, in the assay with HeLa, in the assay on Hek293T, in the assay with JEG-3 and in the assay with OV90 was “inactive” throughout. In addition, the Potency entry in the assay with PA-1, with SKOV3, in the assay with Tov-21-G, with Tov112D and with astro was “inactive” throughout. For the same compound, the activity, negative = cell killing is -15.8% in assay [1] (setting [2]), -5.89% in assay [1] (setting [3]), -32.2% in assay [1] (setting [5]) and -0.0757% in [1] (setting [4]).

On to `CCN1CCCC1CNC(=O)c1cc(S(N)(=O)=O)ccc1OC` (stereo not drawn), for which the Potency entry in the assay with MKL-1, in the assay with MKL-2, with UISO and in the assay with WaGa was “inactive” in each case.
